The text below walks through data of PubChem BioAssay.

Test [1] is described as follows: inhibitors of E-selectin induction by TNFa, primary screen, imaging, HUVEC, immunofluorescence, MLSMR starter and 10KST1 sets (AID 487;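 active = visually confirmed hit in the image check and inhibition above 20%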;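 as to inhibition: signal is fraction of cell area covered by stained E-selectin grains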;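 as to nuclei count: 100% = median nuclei count of all wells on the same plate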). The following applies: HUVEC TNFalpha-induced E-selectin immunofluorescence imaging, at 2 µM; inhibition: stronger effect = higher value; nuclei count: measured here: cell number, toxicity.
Test [2] can be described thus: DUSP6 inhibitors restoring Erk phosphorylation by chemical complementation, primary imaging in DUSP6-transfected HeLa (AID 609;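 active = compounds giving at least 50% inhibition in the cell-based MKP-3 phosphatase rescue imaging test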;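 as to inhibition: phospho-Erk level distribution per well compared with pooled transfected vehicle control wells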). The following applies: HeLa MKP-3 transfected, phospho-Erk imaging KS statistic, at 10 µM, cells stimulated with TPA for 15 min.
In test [3] the target is Dual specificity protein phosphatase 6 (Homo sapiens) (UniProt Q16828). Described as above. To be noted: HeLa MKP-3 transfected, phospho-Erk imaging KS statistic; at 10 µM; stronger effect = higher value; cells stimulated with TPA for 15 min.
Chain of Dual specificity protein phosphatase 6 (Homo sapiens) (Q16828 whole entry, looked up): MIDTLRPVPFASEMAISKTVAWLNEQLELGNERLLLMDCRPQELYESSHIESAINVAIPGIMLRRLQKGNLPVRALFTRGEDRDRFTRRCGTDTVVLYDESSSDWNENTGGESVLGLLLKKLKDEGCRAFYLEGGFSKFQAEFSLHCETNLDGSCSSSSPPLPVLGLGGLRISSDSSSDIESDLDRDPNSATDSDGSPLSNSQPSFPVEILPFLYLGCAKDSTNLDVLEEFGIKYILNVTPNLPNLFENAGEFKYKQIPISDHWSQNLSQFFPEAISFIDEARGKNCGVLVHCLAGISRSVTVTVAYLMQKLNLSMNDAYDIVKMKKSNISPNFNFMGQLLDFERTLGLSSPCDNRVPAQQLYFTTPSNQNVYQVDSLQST
Test [4] has as its target Voltage-gated potassium channel subunit beta-2 (Rattus norvegicus) (UniProt P62483). As to the kind of experiment: KvBeta enzyme negative modulators, primary screen, biochemical, NADPH fluorescence (AID 622;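 active = fluorescence slope higher than the sample average by over 3 SD, cut at about -0.22 in these data, passing the limit was not always enough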;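 also: slope of raw intensity against log time taken from 70 to 1610 s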). To be noted: recombinant KvBeta, 4-cyanobenzaldehyde reduction, at 10 µM, stronger effect = higher value.
For test [5] the target is unchanged. As to the kind of experiment: KvBeta positive modulators, primary screen, biochemical, NADPH fluorescence (AID 623;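 active = NADPH fluorescence slope more negative than the mean of all samples by about 3 SD, 99.7% confidence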;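 also: fluorescence intensity change per second fitted from 20 to 320 s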). The following applies: Recombinant KvBeta, NADPH fluorescence decrease slope, 10 min; at 10 µM; stronger effect = lower value.
The target of test [6] is Muscarinic acetylcholine receptor M4 (Homo sapiens) (UniProt P08173). In words: compounds altering M4/GIRK thallium flux, either direction, primary screen, M4 allosteric agonist project, cell-based, HEK293 M4/GIRK, BTC-AM (AID 625;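 active = fluorescence slope after compound addition differing from the mean of all tested samples at 99.7% confidence, mostly higher but some lower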;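 also: thallium influx through GIRK channels coupled to M4 in HEK293 cells with BTC-AM dye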). To be noted: at 10 µM, actives lie on both sides.
Chain of Muscarinic acetylcholine receptor M4 (Homo sapiens) (P08173 whole entry, looked up): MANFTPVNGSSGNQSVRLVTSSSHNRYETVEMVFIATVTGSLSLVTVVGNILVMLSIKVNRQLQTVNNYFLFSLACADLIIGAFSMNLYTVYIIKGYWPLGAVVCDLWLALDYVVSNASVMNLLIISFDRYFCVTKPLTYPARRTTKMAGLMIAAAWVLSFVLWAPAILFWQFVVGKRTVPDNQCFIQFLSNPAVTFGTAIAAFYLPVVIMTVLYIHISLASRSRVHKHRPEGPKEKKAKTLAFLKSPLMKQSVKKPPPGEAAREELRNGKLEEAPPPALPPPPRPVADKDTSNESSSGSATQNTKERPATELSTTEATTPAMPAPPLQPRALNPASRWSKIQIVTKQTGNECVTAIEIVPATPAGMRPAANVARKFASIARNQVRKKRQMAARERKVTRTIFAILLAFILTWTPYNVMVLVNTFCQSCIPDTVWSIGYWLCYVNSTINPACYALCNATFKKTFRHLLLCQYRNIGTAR
Test [7] is described as follows: inhibitors of larval lipid processing in zebrafish, primary screen, whole organism, PED6 fluorescence, gall bladder and intestine (AID 686;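 active = a full or partial loss of lipid-probe fluorescence in the fish gall bladder, intestine or both, judged by eye; inactive = no fluorescence loss, or compound toxic to the fish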;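 also: larvae 5 to 7 days old with five fish per well; signal comes from phospholipase A2 cleavage of quenched PED6 carried via bile; overnight exposure to compound and PED6 before scoring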). The following applies: Zebrafish larvae PED6 lipid processing, fluorescence scoring; screened at 20 µM (by protocol).
Test [8] in a line: inhibitors of Chlamydomonas gravitaxis, primary screen, whole organism, Chlamydomonas reinhardtii, WT vs cilia-less mutant, absorbance, 96-well (AID 463189).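 Also: 0% = wild type cc124 cells in DMSO and 100% = ciliumless bld1 mutant cells.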 The following applies: OD600 absorbance, 2 days, at 10 µM, stronger effect = higher value.
The target in test [9] is Alpha-2C adrenergic receptor (Homo sapiens) (UniProt P18825). As to the kind of experiment: modulators of alpha2C/GIRK thallium flux, primary screen, cell-based, HEK293 alpha2C/GIRK1/2 (AID 624;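 active = fluorescence slope after compound addition differing from the mean of all screened samples at 99.7% confidence, in either direction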;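 also: slope of fluorescence ratio to pre-addition baseline per second over 15 to 24 s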). The following applies: thallium flux BTC fluorescence, at 10 µM, actives lie on both sides.
Chain of Alpha-2C adrenergic receptor (Homo sapiens) (P18825 whole entry, looked up): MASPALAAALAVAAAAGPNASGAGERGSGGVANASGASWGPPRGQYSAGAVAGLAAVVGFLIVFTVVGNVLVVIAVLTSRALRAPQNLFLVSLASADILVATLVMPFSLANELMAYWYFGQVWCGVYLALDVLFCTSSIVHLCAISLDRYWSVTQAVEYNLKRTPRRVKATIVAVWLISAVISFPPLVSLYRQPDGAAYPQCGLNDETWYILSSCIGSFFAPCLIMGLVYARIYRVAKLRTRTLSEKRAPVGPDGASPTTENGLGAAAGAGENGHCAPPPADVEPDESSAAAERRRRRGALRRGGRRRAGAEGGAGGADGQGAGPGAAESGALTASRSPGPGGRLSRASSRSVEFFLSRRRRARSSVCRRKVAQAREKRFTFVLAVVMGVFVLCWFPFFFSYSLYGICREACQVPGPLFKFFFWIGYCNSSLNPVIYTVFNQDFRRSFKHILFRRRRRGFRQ
Test [10] in a line: inhibitors of Sendai virus-induced IRF3 signaling, primary screen, TLR/RLR signaling modifier project, cell-based, Sendai virus stimulus, luciferase, 10K MLSCN set (AID 602276;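 active = inhibition at or above 50% at 10 µM; inactive = inhibition below 50%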;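 also: firefly luciferase from ISG56 promoter only with Renilla not read in this screen; 0% = Sendai virus plus DMSO and 100% = medium plus DMSO without virus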). To be noted: HEK293 RL24 IRF3 luciferase reporter, at 10 µM, stronger effect = higher value. (In general: A reporter such as luciferase makes a cellular process visible.)
The nature of test [11]: inhibitors of poly I:C-induced TLR3 signaling, primary screen, cell-based, poly I:C stimulus, luciferase, 10K MLSCN set (AID 602277;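 active = inhibition of the reporter signal at or above 50%; inactive = inhibition below 50%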). To be noted: HEK293-TLR3 RL24 IRF3 luciferase reporter, at 10 µM, stronger effect = higher value.
Where [12] appears, read: measured here: cell density z-score.
Where [13] appears, read: measured here: nuclear c-Myc green intensity z-score.
The mark [14] stands for this setting: measured here: nuclear pErk red intensity z-score, stronger effect = higher value.

Several values for one entry are separate records, joined by “and”; a condition that tells them apart may be missing. Equal entries are not always repeated. Where a structure was tested more than once in an assay, its records may differ in their call. Activity calls are given as the source filed them.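 The calls were made as follows, unless noted: active = inhibition at or above 50% relative to wild type and mutant plate controls; inactive = inhibition below 50%.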

Chain of Voltage-gated potassium channel subunit beta-2 (Rattus norvegicus) (P62483 whole entry, looked up): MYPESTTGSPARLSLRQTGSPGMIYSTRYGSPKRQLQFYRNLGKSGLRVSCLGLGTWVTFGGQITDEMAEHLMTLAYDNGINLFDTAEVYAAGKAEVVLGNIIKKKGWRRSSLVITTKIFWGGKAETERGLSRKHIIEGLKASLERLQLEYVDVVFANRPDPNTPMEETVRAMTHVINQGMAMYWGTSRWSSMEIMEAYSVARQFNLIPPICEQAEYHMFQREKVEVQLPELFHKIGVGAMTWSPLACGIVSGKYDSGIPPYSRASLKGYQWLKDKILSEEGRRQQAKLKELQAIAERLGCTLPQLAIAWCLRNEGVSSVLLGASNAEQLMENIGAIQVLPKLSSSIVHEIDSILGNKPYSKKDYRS

Consider `COc1cccc(C(=O)NCC(=O)n2nc(C)cc2C)c1`, for which the inhibition is -70.4% (inactive) in test [1], 15.1% (inactive) in test [3] and 36% (inactive) in test [8]. This compound registered a nuclei count in test [1] of 88.5%. For the same compound, the z-score is 0.974 in [2] (setting [12]), 0.517 in test [2] (setting [13]) and -1.04 in test [2] (setting [14]). For the same compound, the results for the fluorescence slope in [4] and in [6] were -0.462 (inactive) and 0.00505 (inactive), respectively. For the same compound, the NADPH fluorescence slope in [5] is -4.4e-05 (inactive). Besides, the call in test [7] was inactive.
Consider `CC(C)(C#N)C(C)(C)c1nn[nH]n1`, for which the inhibition in test [1] was -15.5% (inactive); in [3], 13.2% (inactive); in [8], 20% (inactive). In addition, the nuclei count in test [1] stood at 72.6%. In addition, the z-score was 1.29 in [2] (setting [12]), -0.296 in test [2] (setting [13]) and -0.013 in [2] (setting [14]). In addition, the results for the fluorescence slope in test [4] and in [6] were -0.468 (inactive) and 0.00499 (inactive), respectively. Further, the NADPH fluorescence slope in test [5] is -2.9e-05 (inactive). In addition, in test [7], the result was inactive.
`CCN(CC)CCNC(=O)c1ccc(N)cc1`: the inhibition is -57.1% (inactive) in test [1]; 3.59% (inactive) in test [3]; 3.94% (inactive) and 1.02% (inactive) in test [8]; -2.32% (inactive) in [10]; 3.63% (inactive) in test [11]. The same compound showed a nuclei count in test [1] of 133%. The z-score was 1.09 in [2] (setting [12]), -0.602 in test [2] (setting [13]) and -0.833 in test [2] (setting [14]). The fluorescence slope in test [4] is -0.52 (inactive). In addition, the NADPH fluorescence slope in test [5] is -0.000102 (inactive). Also, the slope in test [9] is 0.00563 (inactive). The compound was called inactive in [7].
As to `CC1(C)CC(=O)C=C(N=CC2=C(O)CC(C)(C)CC2=O)C1`, the values for the inhibition in test [1], in test [3] and in test [8] were -39.1% (inactive), 9.39% (inactive) and 8.63% (inactive), respectively. For the same compound, in [1], the nuclei count was determined as 174%. The z-score in test [2] (setting [12]) was -0.899; in [2] (setting [13]) it was 1.02; in test [2] (setting [14]), 0.848. In addition, the fluorescence slope in test [4] was -0.363 (inactive); in test [6], 0.00557 (inactive). For the same compound, the NADPH fluorescence slope in test [5] was -4.6e-05 (inactive). Further, in test [7], the outcome was inactive.
With `O=C(Oc1ccccc1)c1c(Cl)cccc1P(=O)(O)O`, the inhibition in test [1] was -22.4% (inactive); in [3], -0.159% (inactive); in test [8] it was -7.77% (inactive). In test [1], the nuclei count is 146%. The z-score in test [2] (setting [12]) was -1.16; in test [2] (setting [13]) it was 0.0504; in test [2] (setting [14]), -1.03. The values for the fluorescence slope in test [4] and in test [6] were -0.396 (inactive) and 0.00459 (inactive), respectively. In addition, the NADPH fluorescence slope in test [5] is -2.5e-05 (inactive). Moreover, the result in [7] was inactive.
Regarding `O=P(Cc1nnco1)(c1ccccc1)c1ccccc1`, the inhibition is 0.9% (inactive) in test [1], -3.98% (inactive) in test [3] and -3.84% (inactive) in test [8]. Besides, the nuclei count in test [1] came to 176%. Moreover, the values for the z-score in test [2] (setting [12]), in test [2] (setting [13]) and in [2] (setting [14]) were 0.578, -1.79 and 0.749, respectively. Further, the results for the fluorescence slope in [4] and in test [6] were -0.431 (inactive) and 0.00527 (inactive), respectively. Besides, the NADPH fluorescence slope in [5] was -5.1e-05 (inactive). In addition, the outcome in [7] was inactive.
As to `CC[C@]1(O)C[C@@H]2CN(CCc3c([nH]c4ccccc34)[C@@](C(=O)OC)(c3cc4c(cc3OC)N(C)[C@H]3[C@@](O)(C(=O)OC)[C@H](OC(C)=O)[C@]5(CC)C=CCN6CC[C@]43[C@@H]65)C2)C1`, the inhibition is -205% (inactive) in test [1]; -12.3% (inactive) in test [3]; -7.31% (inactive) in test [8]; 23.8% (inactive) in test [10]; 90.5% (active) in test [11]. Also, in test [1], the nuclei count stood at 78%. Further, the z-score in test [2] (setting [12]) was -0.32; in test [2] (setting [13]) it was -0.704; in test [2] (setting [14]), 1.1. Further, the fluorescence slope in [4] is -0.495 (inactive). Besides, in test [5], the NADPH fluorescence slope was -2.5e-05 (inactive). In addition, the slope in [9] is 0.00463 (inactive). Also, in test [7], the compound was classed as inactive.
Take `CC[C@H]1CN2CCc3cc(OC)c(OC)cc3[C@@H]2C[C@@H]1C[C@H]1NCCc2cc(OC)c(OC)cc21`: the inhibition in test [1] was 103% (active); in test [3] it was 11.3% (inactive); in [8], 69.7% (active) and 130% (active); in test [10], -28.7% (inactive); in [11], 103% (active). In test [1], this compound returned a nuclei count of 103%. The z-score is 0.501 in [2] (setting [12]), -0.649 in test [2] (setting [13]) and 0.619 in [2] (setting [14]). The fluorescence slope in test [4] is -0.553 (inactive). Further, the NADPH fluorescence slope in [5] was -3.6e-05 (inactive). Besides, in test [9], the slope was 0.00425 (inactive). In addition, the call in test [7] was inactive.
Regarding `Cc1nnc(NS(=O)(=O)c2ccc(N)cc2)s1`, the inhibition in test [1] is -81.2% (inactive); in [3], 19% (inactive); in [8], -0.666% (inactive); in [10], -4.22% (inactive); in test [11], -8.79% (inactive). For the same compound, the nuclei count in test [1] came to 125%. In addition, the z-score came out at 0.0804 in [2] (setting [12]), 0.446 in test [2] (setting [13]) and 0.118 in test [2] (setting [14]). For the same compound, the fluorescence slope in test [4] was -0.526 (inactive). Moreover, in test [5], the NADPH fluorescence slope was -3.2e-05 (inactive). For the same compound, the slope in [9] was 0.00418 (inactive). Also, the call in [7] was inactive.
Take `Fc1ccc(C(c2ccc(F)cc2)N2CCN(C/C=C/c3ccccc3)CC2)cc1`: the inhibition was -61.3% (inactive) in test [1]; 23.4% (inactive) in test [3]; -8.15% (inactive) and 80.3% (active) in test [8]; 10.5% (inactive) in test [10]; 42.4% (inactive) in test [11]. The compound also yielded a nuclei count in test [1] of 124%. Further, the z-score in test [2] (setting [12]) was -0.381; in test [2] (setting [13]), 1.96; in test [2] (setting [14]) it was -1.06. For the same compound, in test [4], the fluorescence slope is -0.463 (inactive). Further, the NADPH fluorescence slope in test [5] is -6.2e-05 (inactive). In test [9], the slope was 0.00453 (inactive). Moreover, in test [7], the outcome was “inactive; toxic”.
As for `CN(C)CCCN1c2ccccc2CCc2ccccc21`, the inhibition in test [1] is -9.2% (inactive); in test [3], -12.3% (inactive); in [8], -3.09% (inactive) and 37.3% (inactive); in [10] it was -11.2% (inactive); in test [11] it was 5.17% (inactive). The compound further registered a nuclei count in [1] of 128%. The figures for the z-score in test [2] (setting [12]), in test [2] (setting [13]) and in [2] (setting [14]) were -0.894, -0.347 and 2.03, respectively. Moreover, the fluorescence slope in test [4] was -0.545 (inactive). Besides, the NADPH fluorescence slope in test [5] is -3.3e-05 (inactive). Further, the slope in test [9] is 0.00498 (inactive). Further, the compound was called inactive in test [7].
With `COC(=O)C1C(=O)NCC1c1ccccc1` (stereo not drawn), the inhibition is 1.3% (inactive) in [1], 49.5% (inactive) in test [3] and 31.4% (inactive) in [8]. Moreover, the nuclei count in test [1] came to 81.1%. Moreover, the z-score was 5.99 in test [2] (setting [12]), -1.76 in [2] (setting [13]) and -1.15 in [2] (setting [14]). The fluorescence slope in [4] is -0.482 (inactive); in [6] it was 0.00479 (inactive). For the same compound, the NADPH fluorescence slope in [5] is -4e-05 (inactive). Moreover, the compound was called inactive in [7].
For the compound `CN1CCN(C2=Nc3cc(Cl)ccc3Nc3ccccc32)CC1`, the inhibition is -176% (inactive) in test [1]; -0.493% (inactive) in test [3]; -2.62% (inactive) and 13.2% (inactive) in test [8]; 2.76% (inactive) in test [10]; 60.3% (active) in test [11]. Also, the nuclei count in test [1] amounted to 132%. Besides, the z-score is -0.235 in test [2] (setting [12]), 0.0948 in [2] (setting [13]) and 0.322 in test [2] (setting [14]). Also, the fluorescence slope in test [4] was -0.457 (inactive); in test [6], 0.00391 (inactive). Moreover, the NADPH fluorescence slope in test [5] is -6.9e-05 (inactive). The outcome in test [7] was inactive.
Consider `COc1ccc(OCC(=O)OCCN(C)C)cc1`, for which the values for the inhibition in test [1], in test [3] and in [8] were -159% (inactive), -10.6% (inactive) and 6.76% (inactive), respectively. Moreover, the nuclei count in test [1] is 170%. Also, the values for the z-score in [2] (setting [12]), in test [2] (setting [13]) and in test [2] (setting [14]) were -1.95, -1.2 and -0.272, respectively. In addition, the fluorescence slope in [4] is -0.383 (inactive). The NADPH fluorescence slope in test [5] was -2.2e-05 (inactive). Further, the slope in test [9] is 0.00493 (inactive). In addition, the call in [7] was inactive.

The inhibition is the relative decrease from the control value, in per cent.
